We go through 8 compounds from PubChem BioAssay (NCI).

The panel holds about 83,000 compounds, 20% with a hit somewhere; the sample as a whole holds those more often.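 Testing used 96-well plates and a 48-hour single-concentration exposure. Example: -40 means 40% of the starting cells died.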 Unmarked numbers belong to inactive results. The source made the active and inactive calls. How the source made its calls: active means growth percent below 10; inactive means the rest.

Common to all, as to test: NCI-60 one-dose screen, 48 h (100 = growth as untreated, 0 = no growth, -100 = all killed)
What all share (conditions): 10 µM unless noted

Assay [1] has as its system DU-145 prostate.
For assay [2], the system named is K-562 leukemia.
Assay [3] deals with MALME-3M melanoma.
The subject of assay [4] is MDA-MB-231 breast.
The test system of assay [5] is RXF 393 renal.
Assay [6] concerns SF-268 CNS.
Assay [7] has as its system SF-295 CNS.
Assay [8] relates to SF-539 CNS.
For assay [9], the system named is UACC-257 melanoma.
Assay [10] has as its system M14 melanoma.
Assay [11] relates to HCT-15 colon.
Assay [12] relates to HT29 colon.
Assay [13] concerns SNB-75 CNS.
For assay [14], the system named is SNB-19 CNS.
For assay [15], the system named is U251 CNS.
For assay [16], the system named is PC-3 prostate.
Assay [17] deals with SK-MEL-5 melanoma.
Assay [18] relates to UACC-62 melanoma.
Assay [19] relates to LOX IMVI melanoma.
For assay [20], the system named is SK-MEL-28 melanoma.

In the case of `Nc1nc(N)c(-c2ccc(Cl)c(Cl)c2)c(CBr)n1`, the growth in [1] is 83.2%; in [2], 36.8%; in [3], 89%; in assay [4], 82.2%; in assay [5], 90.6%; in assay [6], 94%. Further, the growth in assay [7] is 55.7%; in [8], 65.4%; in assay [9], 68.5%; in assay [10] it was 50.5%; in assay [11], 43%; in [12], 34.2%. Also, the growth in assay [13] was 95%; in assay [14] it was 94%; in [15] it was 65.4%; in [16], 65.2%; in [17], 62.6%; in assay [18], 57%. The growth in [19] was 34.9%; in assay [20], 103%.
In the case of `Cc1ccc(C(=O)c2ccc(CC(=O)N/N=C/c3ccccc3O)n2C)cc1`, the growth in assay [1] was 89.6%; in assay [2], 84.2%; in assay [3], 91.4%; in assay [4], 82.6%; in assay [5], 89.6%; in assay [6], 70.9%. Besides, the growth in [7] is 97.7%; in [8], 89.1%; in assay [9], 95.3%; in assay [10], 82.9%; in [11], 43.5%; in assay [12], 101%. Moreover, the growth in [13] is 59.6%; in assay [14] it was 79.3%; in assay [15], 76.2%; in [16], 86.8%; in assay [17], 87.4%; in assay [18] it was 87.2%. The growth is 58% in assay [19] and 84.3% in assay [20].
Consider `Cn1ccnc1C(=O)/C=C/c1ccc(CC(=O)Nc2cc(C(F)(F)F)cc(C(F)(F)F)c2)cc1`, for which the growth in assay [1] was 73.4%; in assay [2], 61.6%; in assay [3] it was 77.9%; in assay [4], 78.1%; in assay [5] it was 56.2%; in assay [6], 64.9%. For the same compound, the growth in [7] was 84.3%; in assay [8], 67.1%; in assay [9], 72.8%; in assay [10] it was 80.5%; in [11] it was 53%; in assay [12], 66.4%. For the same compound, the growth in assay [13] was 58.3%; in assay [14], 67.1%; in assay [15], 40.8%; in assay [16], 55.9%; in [17], 76.5%; in assay [18] it was 67.5%. In addition, the growth in [19] is 56.5%; in assay [20], 91.2%.
As for `CCCC/C=C/[C@@H]1C[C@H]1CCO`, the growth was 116% in [1]; 103% in assay [2]; 93.6% in assay [3]; 99.2% in assay [4]; 108% in assay [5]; 104% in [6]. For the same compound, the growth is 98.2% in assay [7]; 103% in assay [8]; 91.5% in [9]; 98.9% in assay [10]; 97.7% in assay [11]; 97.2% in assay [12]. The growth in [13] is 90.3%; in assay [14] it was 96.3%; in assay [15], 101%; in [16], 95.5%; in assay [17], 99.3%; in assay [18] it was 92.4%. The growth is 98.2% in assay [19] and 98.1% in assay [20].
On to `Cc1ccccc1/C=C/C(=O)c1cccc(OCCCOc2cccc(C(=O)/C=C/c3ccccc3C)c2)c1`, for which the growth in assay [1] is 102% [3 µM]; in [2], 73.6% [3 µM]; in assay [3], 108% [3 µM]; in [4] it was 94.8% [3 µM]; in [5] it was 98.3% [3 µM]; in [6] it was 99.4% [3 µM]. Moreover, the growth in assay [7] was 90.6% [3 µM]; in assay [8], 103% [3 µM]; in assay [9], 103% [3 µM]; in [10] it was 103% [3 µM]; in assay [11], 87.2% [3 µM]; in assay [12], 79.6% [3 µM]. The growth is 86.1% [3 µM] in assay [13]; 97.1% [3 µM] in assay [14]; 76.1% [3 µM] in assay [15]; 88.8% [3 µM] in [16]; 99.5% [3 µM] in assay [17]; 80.2% [3 µM] in [18]. For the same compound, the results for the growth in assay [19] and in assay [20] were 67.5% [3 µM] and 112% [3 µM], respectively.
Take `O=S(=O)(NCCNc1nccc(-c2c(-c3ccc(F)c(O)c3)nc3occn23)n1)c1ccc(Cl)cc1`: the growth was 90.9% in [1]; 73.8% in assay [2]; 2.05% (active) in assay [3]; 60% in assay [4]; 57.5% in assay [5]; 80.5% in [6]. Also, the growth is 97.4% in assay [7]; 102% in assay [8]; 41.6% in [9]; 26.6% in assay [10]; 98.9% in assay [11]; 92.3% in [12]. Besides, the growth in assay [13] is 85.2%; in assay [14] it was 101%; in assay [15], 93.9%; in assay [16], 79.8%; in assay [17] it was 60.9%; in assay [18], 23.9%. Also, the growth in [19] is 45.5%; in [20], 40.1%.
As to `C=C1C(=O)O[C@H]2[C@H]1CC/C(COC(=O)C(=O)c1cn(C)c3ccc(Cl)cc13)=C\CC[C@@]1(C)O[C@@H]21`, the growth was -96% (active) in [1]; 3.09% (active) in [2]; -65.6% (active) in [3]; -68.7% (active) in assay [4]; -97% (active) in assay [5]; -65.1% (active) in assay [6]. For the same compound, the growth in assay [7] is -65.4% (active); in [8] it was -70.9% (active); in assay [9] it was -84.1% (active); in assay [10] it was -77.3% (active); in [11], -62.8% (active); in [12], -71.3% (active). Besides, the growth is -98.3% (active) in assay [13]; -75% (active) in assay [14]; -95.3% (active) in [15]; -70.5% (active) in assay [16]; -100% (active) in assay [17]; -82.5% (active) in assay [18]. The figures for the growth in [19] and in [20] were -84.5% (active) and -64.6% (active), respectively.
`CC(=O)c1c(C)nc(SCC(=O)Nc2cccc(O)c2)n1-c1ccc(Cl)cc1`: the growth was 103% in assay [1]; 105% in assay [2]; 90.8% in [3]; 82.1% in assay [4]; 92% in [5]; 96.2% in [6]. In addition, the growth in assay [7] was 97.4%; in [8], 105%; in assay [9], 101%; in [10], 94.4%; in [11], 95%; in assay [12], 102%. Besides, the growth in assay [13] is 62.8%; in assay [14] it was 92%; in assay [15], 91.9%; in [16] it was 89.6%; in [17], 93.2%; in assay [18], 75.3%. Besides, the growth was 104% in [19] and 106% in assay [20].
